Out of some 210,000 compounds screened, about 5,900 (2.8%) were called active. Roughly 5% stayed inconclusive and do not appear here. Calls come from the whole dose curve; as a rule, active = well fitted activation curve with a large enough effect; inconclusive = small, poorly fitted or top-dose-only effect; inactive = no such curve, though single readings can be large or run the other way. The list comes from a sample in which actives are over-represented; it also holds similar structures and randomly drawn compounds. A call without a number means that no potency is given here.
Potency is the fitted concentration of half-maximal effect.

The experiment in a line: qHTS Assay for Enhancers of SMN2 Splice Variant Expression. Note: nearly all actives have a fitted effect of over 55% in size. To be noted: HEK293 SMN2-luciferase splicing reporter, luminescence, 30-36 h; series mostly up to 46.1 µM. From the text: NIH Chemical Genomics Center [NCGC] NIH Molecular Libraries Probe Production centers Network [MLPCN] MLPCN Grant: R03 MH084179-01 Assay Submitter (PI): Elliot Androphy NCGC Assay Overview: Spinal muscular atrophy (SMA) is caused by insufficient levels of the survival motor neuron protein SMN. The SMN locus on chromosome 5q13 contains two inverted copies of SMN called SMN1 and SMN2 which are 99% identical at the amino acid level. SMN1 is a fully functional protein and SMN2 skips exon 7 90% of the time. Skipping of exon 7 produces non-functional protein product. 10% of the SMN2 protein includes exon 7 and is fully functional. In the SMA disease state, mutations in the SMN1 locus are the cause of the disease state. Because only 10% of SMN2 is of the fully functional form, it is not sufficient to overcome the deficiency produced by the loss of the SMN1 product. A therapy that either increase the amount of SMN2 product made or to increase the inclusion of exon 7 has been proposed for the treatment of SMA. We have designed an assay to identify small molecules that can increase the amount of functional SMN2 product by appending a luciferase reporter gene after the native SMN2 gene, such that inclusion of exon 7 in the expressed product places the luciferase sequence in frame, thus generating functional luciferase enzyme.
NCGC Assay Protocol Summary: This screen utilizes a luciferase reporter gene assay, combining the promoter and splicing based cassettes in tandem with the major portion of the native SMN2 cDNA, and then transfected into HEK293 cells. Compounds that increase luciferase signal presumably enhance expression of the functional SMN2 splice variant. Passaging media contained DMEM w/ glutamax (+phenol red) 10% FCS, 1x pen/strep, 200 ug/ml hygro, 1x sodium pyruvate. Assay media contained DMEM w/ glutamax (-phenol red) 10% FCS, 1x pen strep, 1x pyruvate Sequence, Parameter, Value, Description (1) Cells, […], 2000 cells/well, 1536 TC treated White solid bottom plate (2) Time, 10-12 hours, 37C 5% CO2 (3) Compound, 23 nl, MLSMR Library (4) Control Compound, 23 nL, Sodium butyrate st 4.5mM (final) conc (5) Time, 30-36 hours, 37C 5% CO2 (6) Reagent, 3 ul, One Glo (TM) from Promega (7) Time, 5-15 minutes, Room temp (8) Detector, Viewlux: luminescent read, 60 second integration, high speed 2x binning Keywords: Spinal muscular atrophy, SMA, SMN2, high throughput screening, MLSMR, MLPCN, NIH Roadmap, qHTS and NCGC
For `O=C(Nc1ccc2c(c1)OCO2)c1ccc(N2C(=O)c3ccccc3C2=O)cc1`, the Potency result is “inactive”. Next, `CCN(CC)S(=O)(=O)c1ccc2c(c1)c(=O)c(C(=O)N1CCN(c3cccc(Cl)c3)CC1)cn2C`: “inactive”.

Regarding `O=C(Nc1cc(-c2nc3ccccc3o2)ccc1Cl)c1cc([N+](=O)[O-])ccc1N1CCOCC1`, the Potency result is “inactive”.

Regarding `COc1ccc(S(=O)(=O)NCCc2cc3ccc(C)c(C)c3[nH]c2=O)cc1`, the Potency result is “inactive”.

In the case of `Cc1ccc2nc(COc3ccc(N(C)S(=O)(=O)c4ccccc4)cc3)cc(=O)n2c1`, the Potency result was “inactive”. With `Oc1ccccc1N1CCN(C(=S)NCc2ccccc2)CC1` the entry was “inactive”. Turning to `O=C(NNC(=S)Nc1ccc(Br)cc1Cl)c1ccco1`, the Potency is 12.6 µM (active). As to `CCOc1c(CNCc2ccc(C(=O)O)cc2)cccc1OC`, the Potency result was “inactive”. Next, `O=C(CSc1oc(-c2ccco2)nc1S(=O)(=O)c1ccccc1)c1ccc(Cl)cc1`: “inactive”; `COC(=O)c1sc2ncccc2c1-n1c(C)ccc1C`: “inactive”; `CCCS(=O)(=O)c1c(Nc2ccccc2C)sc(C(=O)c2ccccc2)c1N`: “inactive”. With `O=C(CSc1nnc(-c2ccncc2)o1)NCc1ccc(Cl)cc1` the entry was “inactive”; with `CN1c2ccccc2-c2nc3ccccc3n2C1c1ccco1` (configuration not stated), “inactive”.

Consider `Cn1nc(-c2ccccc2)c(-c2nc(-c3ccc(Cl)cc3)no2)c1Cl`, for which the Potency result is “inactive”. With `O=C1CCN(C(=S)NCCc2ccccc2)CC1` the entry was “inactive”; with `Cc1cc(Cl)ccc1OCc1nc(-c2ccncc2)no1`, 12.6 µM (active); with `COc1ccc(/C=N/NC(=O)c2cccc(C(F)(F)F)c2)cc1`, “inactive”. `COc1ccc(-c2cn3cccnc3n2)cc1`: the Potency is 12.6 µM (active).

As for `COc1ccc(CCN2C(=O)c3oc4cc(C)cc(C)c4c(=O)c3C2c2ccccc2F)cc1OC` (configuration not stated), the Potency entry was “inactive”.

For the compound `Cc1cccc(CSc2nnc(NC(=O)CSc3nnc(C)s3)s2)c1`, the Potency entry is “inactive”. With `CCOc1ccc(-c2nonc2NC(=O)c2oc3ccc(CC)cc3c2C)cc1` the entry was “inactive”; with `O=C(CCn1c(=O)c2sccc2n(Cc2ccc(F)cc2)c1=O)NCc1ccc2c(c1)OCO2`, “inactive”.

Regarding `CC1=C(C(N)=O)C(c2ccc3c(c2)OCO3)n2nc(-c3cccc(C)c3)nc2N1` (configuration not stated), the Potency entry is “inactive”.

In the case of `CSCc1ccc(C(=O)Nc2cc(C)cc(C)c2)cc1`, the Potency was 12.6 µM (active). For `CCC(=O)Nc1sc(C(=O)Nc2ccccc2)c(C)c1C(=O)OC`, the Potency is 3.55 µM (active). With `COCCNC(=O)CSc1nc(-c2ccccc2)[nH]c1-c1ccc(C)cc1` the entry was “inactive”. In the case of `O=C(Nc1cccc([N+](=O)[O-])c1)c1ccc2c(c1)OCO2`, the Potency result was “inactive”. Next, `CCc1ccc(S(=O)(=O)c2nnn3c2nc(NCc2ccccc2OC)c2cc(Cl)ccc23)cc1`: “inactive”; `N#C/C(=C\c1cccc(F)c1)c1nc(-c2cc3c(ccc4ccccc43)oc2=O)cs1`: “inactive”. With `CC(=NCC1CCCO1)c1c(O)[nH]c(=O)[nH]c1=O` (configuration not stated), the Potency result is “inactive”. With `Fc1ccc2c(c1)C(c1cccnc1)=NNC(c1cccs1)=N2` the entry was “inactive”; with `COc1ccc(CCNC(=O)Cn2c(=O)n(-c3ccccc3)c(=O)c3c(C)c(C)sc32)cc1OC`, “inactive”; with `c1ccc(CN=C2Nc3ccccc3CS2)nc1`, 12.6 µM (active). With `Cc1ccc2nc(-c3ccccc3)cc(C(=O)O)c2c1` the entry was “inactive”; with `Cn1c(=O)n(C)c2cc(C(=O)Nc3ccc4c(c3)OCO4)ccc21`, 11.2 µM (active). On to `CCOC(=O)c1ccc(NC(=O)c2ncn(-c3ccccc3)n2)cc1`, for which the Potency result was “inactive”.

With `O=C(CSc1cccc[n+]1[O-])c1ccc(-c2ccccc2)cc1`, the Potency was 12.6 µM (active). Next, `CCOc1ccc(CNC(=O)C2CCN(c3nnc(-n4cccc4CNc4ccc(C)cc4)s3)CC2)cc1OC`: “inactive”; `O=C(Nc1ccc(Br)cn1)c1ccc([N+](=O)[O-])o1`: “inactive”; `Cc1csc(-c2coc3cc(O[C@@H]4O[C@H](CO)[C@@H](O)[C@@H](O)[C@H]4O)ccc3c2=O)n1`: 20 µM (active). Next, `CCc1cc2c(cc3c(=O)n(CC(=O)N4CCN(c5cc(Cl)ccc5C)CC4)nc(CC)n32)s1`: “inactive”; `CCOC(=O)C1=C(c2ccccc2)Nc2ncnn2C1c1ccc(Cl)cc1` (configuration not stated): “inactive”. Next, `Cc1ccc(C(=O)CS(C)(=O)=O)cc1`: “inactive”.

For the compound `O=c1c(Cl)c(NC2CC2)cnn1-c1ccccc1`, the Potency result is “inactive”. With `Cc1ccc(N2CC(c3nnc(Cc4ccccc4Cl)o3)CC2=O)cc1` (configuration not stated) the entry was “inactive”; with `CC(=O)Nc1cccc(-c2csc(Nc3cccc(C)n3)n2)c1`, 10 µM (active); with `O=C(NCc1ccccn1)Nc1ccc(F)cc1`, “inactive”. Next, `CCOc1ccc(NC(=O)c2c(NC(=O)Cc3ccccc3)sc3c2CCCCC3)cc1`: “inactive”; `CCNC(=O)CC1C(=O)N(c2ccc(F)cc2)C(=O)N1Cc1ccc(C)cc1` (configuration not stated): “inactive”; `O=C(NCCC1=CCCCC1)c1ccc(Cl)c([N+](=O)[O-])c1`: “inactive”. On to `COc1ccc(CNc2nc(-c3ccccc3)nn2C(=O)c2ccccc2OC)cc1`, for which the Potency entry was “inactive”. With `O=C(CCS(=O)(=O)c1cc(Br)cc2c1N(C(=O)C1CC1)CC2)Nc1ccc(C(F)(F)F)cc1` the entry was “inactive”.

The record behind these values is PubChem BioAssay AID1458 (National Center for Advancing Translational Sciences (NCATS), 2008).
